Source: PubChem BioAssay (The Scripps Research Institute Molecular Screening Center)
Hits are enriched below; roughly 2.4% of the tested compounds scored in any of these assays.
M1 antag – human CHRM1 antagonism. CHO-K1 hM1, Fluo-8 calcium fluorescence, ACh EC80 antagonist. inhibition, % at 3 µM. 360,000 compounds, 1.3% hits;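 active = percent inhibition above its own plate's cutoff, namely the mean of that plate's compound wells plus 3 SD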;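 also: peak over basal fluorescence ratio during 140 s after agonist addition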
Target sequence (P11229 whole entry, looked up): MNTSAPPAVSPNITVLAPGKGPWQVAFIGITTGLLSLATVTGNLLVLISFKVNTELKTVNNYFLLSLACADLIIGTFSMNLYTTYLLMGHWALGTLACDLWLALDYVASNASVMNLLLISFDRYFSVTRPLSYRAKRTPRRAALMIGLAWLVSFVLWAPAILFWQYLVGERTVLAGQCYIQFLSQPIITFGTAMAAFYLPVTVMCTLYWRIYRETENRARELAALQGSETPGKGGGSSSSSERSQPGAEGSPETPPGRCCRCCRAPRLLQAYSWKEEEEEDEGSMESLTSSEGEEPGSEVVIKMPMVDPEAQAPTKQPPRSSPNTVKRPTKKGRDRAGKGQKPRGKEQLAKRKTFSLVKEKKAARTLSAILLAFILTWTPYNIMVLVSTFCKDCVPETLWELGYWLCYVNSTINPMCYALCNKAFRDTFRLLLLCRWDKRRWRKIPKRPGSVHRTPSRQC
M1 PAM – human CHRM1 positive allosteric modulation; P11229; CHO-K1 hM1, Fluo-8 calcium fluorescence, ACh EC20; 0% = ACh EC20, 100% = maximal ACh; activation, % at 3 µM; 360,000 compounds, 0.088% hits; in the data active = activation above about 19%, passing the limit was not always enough
CHO-K1 Ca antag – nonselective inhibitor or artifact in parental CHO-K1 cells; inhibition, % at 3 µM; AID 602250; 360,000 compounds, 0.6% hits; ATP-induced calcium, Fluo-8 fluorescence;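 active = inhibition above a per-plate cutoff, the plate's mean sample inhibition plus 3 SD, cut at about 24% in these data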
M1 ag – activates human CHRM1 receptor; P11229; CHO-K1 hM1, Fluo-8 calcium fluorescence, agonist mode; 0% DMSO, 100% acetylcholine EC100; activation, % at 3 µM; 360,000 compounds, 0.33% hits; AID 588814;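 active = activation above the run's mean compound activation plus 3 SD, cut at about 16% in these data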;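 also: peak over basal fluorescence ratio within a 140 s kinetic read after compound addition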
M1 PAM parental – counter-screen for M1 PAMs: effect in parental CHO-K1 cells. AID 602247. activation, % at 3 µM. 360,000 compounds, 0.02% hits. ATP EC20, Fluo-8 calcium fluorescence; 0% at ATP EC20, 100% at ATP max;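 active = activation above the run cutoff, the mean activation of all test compounds plus 3 SD, cut at about 40% in these data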;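 also: peak over basal fluorescence ratio in a 140 s read after ATP addition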
CHO-K1 Ca ag – M1 agonist counterscreen hit in parental CHO-K1 cells; Fluo-8 calcium fluorescence; scaled to maximal ATP response, vehicle zero; activation, % at 3 µM; 360,000 compounds, 0.48% hits; in the data active = activation above about 15%;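 also: untransfected CHO-K1 host cells lacking M1 receptor as counterscreen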
Large screens that a line does not name were inactive.

COc1cc(C=C2C(=O)C=CC2=O)ccc1O	M1 PAM parental 43 (no result: M1 antag, M1 PAM, M1 ag)
COc1cnc(-c2ccccn2)nc1Sc1ccc(Cl)cc1	none
C[C@@H]1CN([C@H](C)CO)S(=O)(=O)c2ccc(C#Cc3ccccc3F)cc2O[C@H]1CN(C)C(=O)c1ccc2c(c1)OCO2	M1 antag 27
Cc1noc(C)c1COC(=O)[C@@H](NC(=O)c1ccccc1Cl)C(C)C	none
COc1ccc(OC)c(S(=O)(=O)N2CCN(C(=O)c3ccco3)CC2)c1	none
Cc1c(N=c2scc(-c3ccccc3)n2C)c(=O)n(-c2ccccc2)n1C	M1 antag 98
COCCCNC(=O)CC1C[C@H](C(=O)N2CCCCC2)[C@@]2(C)c3[nH]c4ccccc4c3CCN2C1=O (stereo partly specified)	none
CCN(CC)Cc1ccccc1Sc1ccccc1	M1 antag 98
COc1nc(Nc2ccc(O)cc2)nc(OC(C(F)(F)F)C(F)(F)F)n1	none
O=C(NCc1ccc(F)cc1)C1CCC(CNS(=O)(=O)c2cccs2)CC1 (stereo unspecified)	none
Cc1ccc2nc3n(c(=O)c2c1)CCCCC3	M1 antag 19
COCCN(C(=O)COC(=O)C12CC3CC(CC(O)(C3)C1)C2)c1c(N)n(Cc2ccccc2)c(=O)[nH]c1=O	none
CCOC(=O)C1CCCN(Cc2c(C(=O)N3CCOCC3)nc3ccccn23)C1 (stereo unspecified)	M1 ag 23
CC(C)(C)OC(=O)NCCCCCNC(=O)c1nc[nH]c1C(=O)NCc1ccc(CNC(=O)OC(C)(C)C)cc1	M1 antag 68, CHO-K1 Ca ag 15
Cc1ccccc1NC(=O)c1ccc(F)c(S(=O)(=O)N2CCCCC2)c1	CHO-K1 Ca ag 19
COCCNC(=O)c1ccc(N2CC3CC(C2)c2cccc(=O)n2C3)c(NC(=O)c2c(F)cccc2F)c1 (stereo unspecified)	none
CC(C)Cc1ccc(CN2CCCC(NC(=O)c3ccnn3C)C2)cc1 (stereo unspecified)	none
COc1ccc(-c2cc(NC(C)=O)c3ncc(-c4ccccc4)n3c2)cc1OC	CHO-K1 Ca antag 29.1
NC(=O)CC(NC(=O)c1ccccc1)C(=O)O (stereo unspecified)	none
CCN(CC)c1ccc(S(=O)(=O)N2CCOCC2)cc1NC(=O)COC(=O)/C=C/c1ccccc1	M1 antag 32
COc1ccc(F)cc1C(=O)C1CCCN(Cc2c(C)n(C)n(-c3ccccc3)c2=O)C1 (stereo unspecified)	M1 antag 36.4
Cc1nc(S/C(=C/c2ccc(-c3cc(Cl)ccc3C)o2)C(=O)O)n[nH]1	none
Fc1cccc(Cc2noc(CN3CCN(C4CCc5ccccc5C4)CC3)n2)c1 (stereo unspecified)	M1 antag 72
CSc1nc(C)c(C(=O)C[n+]2ccccc2C)cc1C#N	M1 antag 40
CCc1ccc(CCC(=O)Nc2ncc(Cc3ccccc3Cl)s2)o1	none
Cc1ccc(NC(=O)c2cc(S(=O)(=O)N3CCCCC3)ccc2N2CCOCC2)cc1S(=O)(=O)N(C)C	none
CCCC1=NN2C(=N)/C(=C\c3cc(C)n(Cc4ccccc4)c3C)C(=O)N=C2S1	M1 antag 78, M1 ag 59, CHO-K1 Ca ag 27
CN(C)S(=O)(=O)N1CCC(Oc2cccc(C(=O)NC3CCCCCC3)c2)CC1	CHO-K1 Ca ag 15
FC(F)(F)c1nc(NCc2ccccc2)c2nnn(Cc3ccccc3)c2n1	none
O=C(Nc1cc(Cl)cc(Cl)c1)Nc1cnccn1	CHO-K1 Ca antag 30
Cc1onc(C(=O)NN)c1-c1csc(COc2ccc(Cl)cc2)n1	none
CCN(CC)c1ccc2cc(C=O)c(=O)oc2c1	M1 ag 52.9, CHO-K1 Ca ag 25.6
CCC(C)N1CCCC1C(=O)Nc1c(C)cc(C)cc1C (stereo unspecified)	CHO-K1 Ca antag 25
CCOC(=O)C1CCCN(Cc2c(C(=O)N3CCCCC3)nc3c(C)cccn23)C1 (stereo unspecified)	none
COCCn1nnnc1C(c1cccc(OC)c1OC)N1CCN(C2CCCCC2)CC1 (stereo unspecified)	M1 PAM 24.1
CC(=O)NCCC1CCN(C(=O)C2CCC(=O)N(C3CCCC3)C2)CC1 (stereo unspecified)	none
